# Experimental data published in PubChem BioAssay (Tox21).
# Results filed as inconclusive are left out. A call without a number means that no potency is given here. Calls of active or inactive are those of the source. Calls follow the shape of the full dose curve.
# Assay: qHTS assay for small molecules that induce genotoxicity in human embryonic kidney cells expressing luciferase-tagged ATAD5 - cell viability (AID 651634); also: nearly all actives have a fitted effect of over 25% in size
# Conditions: HEK293T ATAD5-luc cells viability, CellTiter-Fluor, 15.5 h; series mostly up to 83.3 µM
# Description: National Center for Advancing Translational Sciences [NCATS]
# NIH Chemical Genomics Center [NCGC]
# U.S. Environmental Protection Agency [EPA]
# National Institutes of Environmental Health Sciences [NIEHS]
# National Toxicology Program [NTP]
# U.S. Food and Drug Administration [FDA]
# Enhanced Level of Genome Instability Gene 1 (ELG1; human ATAD5) protein levels increase in response to various types of DNA damage. Using a luciferase reporter-gene tagged with ElG1, a cell-based assay [developed by Kyungjae Myung, NHGRI, NIH] was used to measure the induction of ATAD5 in human embryonic kidney cells (HEK293T). So, increase in luciferase activity can be used to identify the compounds that cause genetic stress. In addition to genotoxicity, these cells were also used to test for cytotoxicity by measuring the protease activity within live cells.
# Tox21 Assay Protocol Summary:
# For cytotoxicity screening, 2,000 cells in 5 uL/well were dispensed into white, solid-bottom 1536-well plates using a Multidrop Combi (Thermo Scientific) dispenser. Following transfer of 23 nL compound or DMSO vehicle by a pin tool, the plates were incubated 15.5 hr at 37C and 5% CO2. 1 ul CellTiter-Fluor reagent (Promega, Madison, WI) was then added to each plate and following 30 min incubation at 37C, fluorescence intensity was quantified on a ViewLux CCD-based plate reader.
row,SMILES,Potency
1,O=C1NC(=O)[C@@]2(CCOc3ccc(F)cc32)N1,inactive
2,Nc1cc(=O)[nH]c(N)n1,inactive
3,O=C[C@H](O)[C@@H](O)[C@H](O)[C@H](O)CO,inactive
4,COC(=O)NN,inactive
5,CC(=O)CC(C)C,inactive
6,NC(=O)c1cn(Cc2c(F)cccc2F)nn1,inactive
7,CN(C)CCCSc1ccccc1NC(=O)/C=C/c1ccccc1,inactive
8,Cc1nc2c([nH]1)c(=O)n(C)c(=O)n2Cc1ccco1,inactive
9,C[C@](N)(Cc1ccc(O)cc1)C(=O)O,inactive
10,CC(C)(O)C#CC(C)(C)O,inactive
11,N=C(N)c1ccc2cc(OC(=O)c3ccc(N=C(N)N)cc3)ccc2c1,inactive
12,N=C(N)c1ccc(OCCCOc2ccc(C(=N)N)cc2)cc1,inactive
13,CCCCCOC(=O)CCCCC,inactive
14,CC(C)CCCC(C)N (stereo not given),inactive
15,CC(=O)OCC(=O)[C@@]1(O)CC[C@H]2[C@@H]3CCC4=CC(=O)CC[C@]4(C)[C@H]3C(=O)C[C@@]21C,inactive
16,ClC(Cl)(Br)Br,inactive
17,N[C@@H](C(=O)N[C@@H]1C(=O)N2C(C(=O)O)=C(Cl)CS[C@H]12)c1ccccc1,inactive
18,CCCCOCCOCCOCCCC,inactive
19,CCN1CCC[C@H]1CNC(=O)c1cc(S(N)(=O)=O)ccc1OC,inactive
20,CC(C)(O)C(=O)c1ccccc1,inactive

row,SMILES,Potency
1,O=C1OC(=O)C2CCCCC12 (stereo not given),inactive
2,C=CCOCC(CC)(CO)COCC=C,inactive
3,FC1(F)C(F)(F)C(F)(F)C2(F)C(F)(F)C(F)(F)C(F)(F)C(F)(F)C2(F)C1(F)F (stereo not given),inactive
4,COc1ccc(CCN(C)CCCC(C#N)(c2cc(OC)c(OC)c(OC)c2)C(C)C)cc1OC (stereo not given),inactive
5,Cc1ccc(=O)n(-c2ccccc2)c1,inactive
6,O=c1cc(-c2ccccc2)oc2ccccc12,inactive
7,CCC(=O)OC(C)c1ccccc1 (stereo not given),inactive
8,O=C1CCCCCCCCCCCN1,inactive
9,CC(=O)Nc1ccc(S(N)(=O)=O)cc1,inactive
10,COc1ccc2c(c1)c(CC(=O)OCC(=O)O)c(C)n2C(=O)c1ccc(Cl)cc1,inactive
11,O=C(O)CCCl,inactive
12,COC(=O)CC(C)=O,inactive
13,O=S(O)CO,inactive
14,N=c1nc(N2CCCCC2)cc(N)n1O,inactive
15,NC(=O)Nc1ccccc1,inactive
16,Nc1c2c(nc3ccccc13)CCCC2O (stereo not given),inactive
17,COc1ccccc1OCC(O)CN1CCN(CC(=O)Nc2c(C)cccc2C)CC1 (stereo not given),inactive
18,Nc1ccc(S(=O)(=O)Nc2ccnn2-c2ccccc2)cc1,inactive
19,N#Cc1ccc(C2CCCc3cncn32)cc1 (stereo not given),inactive
20,COC(=O)CCSCCC(=O)OC,inactive
